PubChem BioAssay AID1903 (Southern Research Specialized Biocontainment Screening …, 2009)
The campaign covered roughly 310,000 compounds. About 1,200 (0.39%) were called active. The rule behind the calls is not given here. Not all results are given here. Potency and affinity values are given separately.

Molecular target: Large T antigen (Simian virus 40) (UniProt P03070)
Assay: TAg ATPase/helicase activity blockers – biochemical (AID 1903)
Conditions: SV40 large T antigen ATPase/helicase inhibition assay; at 20 µM; stronger effect = higher value

Sequence of Large T antigen (Simian virus 40) (P03070 whole entry, looked up): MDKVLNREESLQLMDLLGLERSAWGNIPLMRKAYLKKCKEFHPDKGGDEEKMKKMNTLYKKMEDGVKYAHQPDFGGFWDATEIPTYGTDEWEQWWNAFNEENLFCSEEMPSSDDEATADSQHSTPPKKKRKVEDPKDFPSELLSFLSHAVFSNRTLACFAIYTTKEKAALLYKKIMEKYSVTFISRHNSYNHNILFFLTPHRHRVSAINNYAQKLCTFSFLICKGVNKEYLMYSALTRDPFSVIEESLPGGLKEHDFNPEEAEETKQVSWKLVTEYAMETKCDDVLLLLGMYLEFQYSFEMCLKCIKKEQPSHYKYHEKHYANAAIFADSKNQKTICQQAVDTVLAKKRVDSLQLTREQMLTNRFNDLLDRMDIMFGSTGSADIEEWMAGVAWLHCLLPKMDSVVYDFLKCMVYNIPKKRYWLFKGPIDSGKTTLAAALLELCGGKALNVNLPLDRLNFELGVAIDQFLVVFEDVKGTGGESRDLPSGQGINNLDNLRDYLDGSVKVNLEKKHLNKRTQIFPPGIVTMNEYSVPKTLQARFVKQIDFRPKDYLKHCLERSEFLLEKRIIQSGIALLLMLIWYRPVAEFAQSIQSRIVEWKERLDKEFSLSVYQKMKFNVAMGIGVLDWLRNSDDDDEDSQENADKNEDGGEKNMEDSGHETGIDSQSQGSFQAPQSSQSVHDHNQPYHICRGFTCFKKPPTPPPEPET

inhibition, inactive:
CCOC(=O)c1cc(-c2ccc(OC)cc2)n(CCC(=O)NCCN2CCC(C)CC2)c1C 5.63%
CCN(CC)C(=O)Cn1cnc2ccccc2c1=O 5.63%
COc1ccc(N2C(=O)C3CC(C)=C(C)CC3C2=O)c(OC)c1 (stereo not given) 11.1%
COc1ccc(N2C(=O)/C(=C/c3cccs3)NC2=S)cc1 14.1%
Cc1ccc(/C=C2/C(=O)N(c3ccccc3)C(=S)N2C)o1 6.66%
Cc1ccc(/C=C2/NC(=O)N(c3ccccc3)C2=O)o1 22.8%
Cc1ccc(/C=C2\C(=O)Nc3ccccc32)o1 11.2%
CCCN1C(=O)/C(=C/c2ccc(C)o2)NC1=S 33.1%
O=C1/C(=C\c2ccco2)NC(=S)N1c1ccccc1 35.2%
CCOc1ccc(N2C(=O)/C(=C/c3ccc(C)o3)N(C)C2=S)cc1 15.8%
COc1cc(O)c(C(CC(=O)N2CCCC(C)C2)c2ccc3c(c2)OCO3)c(OC)c1 (stereo not given) 6.43%
Cn1cccc1C(=O)NNC(=O)c1ccccc1Br 8.13%
CC1(C)CC(=O)/C(=C(\O)Cc2ccccc2)C(=NCCCCCC(=O)O)C1 4.38%
CCCCNCc1cccn1-c1ccccc1 24.7%
COc1c(C)cccc1C(=O)Nc1ccc(OCC(=O)N2CCOCC2)cc1C 14.7%
COCC(=O)N/N=C\c1ccccc1OC/C=C/c1ccccc1 4.69%
C=CCOc1ccc(C=Nc2ccc(OC)cc2)c(O)c1 28.3%
COc1ccc(N=Cc2[nH]c3ccccc3c2O)cc1 13.7%
Cc1csc(NC(=O)CSc2nnc(-c3ccccc3)o2)n1 -6.99%
CCn1c(SCC(=O)N/N=C/c2cc(OC)c(O)c(OC)c2)nc2ccccc21 -7.37%
Cn1c(SCC(=O)N/N=C/c2ccncc2)nc2ccccc21 2.44%
CCn1c(SCC(=O)N/N=C/c2ccc(OC)c(OC)c2)nc2ccccc21 6.02%
O=C(N/N=C/c1ccc(O)cc1)c1cc(-c2ccccc2)nc2ccccc12 14.6%
Cc1cc(SCC(=O)N/N=C/c2ccc(C(=O)O)cc2)nc2ccccc12 6.65%
COc1cc(/C=N/NC(=O)CSc2nc3ccccc3n2C)cc(OC)c1OC -1.56%
Cc1cc(SCC(=O)N/N=C/c2ccc(O)cc2O)nc2ccccc12 7.95%
COc1cc(/C=N/NC(=O)c2cc(-c3ccccc3)nc3ccccc23)ccc1O 25.1%
C#CCOCCOCCOCCNc1nc(N2CCN(C(=O)CCCCCCCCCCNC(=O)[C@@H](CCC(=O)O)n3cc(CCCCCN)nn3)CC2)nc(N2CCN(C(=O)CCCCCCCCCCNC(=O)[C@H](CO)n3cc(CCCCCN)nn3)CC2)n1 31.5%
CCOC(=O)C1=C(C)N(C)C(=S)N(C)C1c1ccc(OC)cc1 (stereo not given) -2.82%
CCOc1cc2sc(N3CCC(C(=O)NCCCN4CCCC4=O)CC3)nc2cc1Br 12.1%
Cc1ccc(C(=O)NCCc2n[nH]c(=S)n2C)cc1 10.6%
CCC(=O)N1c2ccccc2[C@@H](N(C(C)=O)c2ccccc2)C[C@H]1C 4.31%
O=C(c1ccccc1)N1CCN(C2CC3CCC2C3)CC1 (stereo not given) 6.45%
O=C1/C(=C/c2ccc(F)cc2)SC(=S)N1CC(=O)N1CCCCC1c1cccnc1 (stereo not given) 18.2%
CCOC(=O)c1c(C)n(C)c2c(C)cc(O)c(OC(C)=O)c12 1.3%
COC(=O)c1ccc(N)c(CS(=O)(=O)c2ccc(Cl)cc2)c1 -0.68%
OCC1(Cc2ccccc2)CCCN(Cc2ccc3c(c2)OCCO3)C1 (stereo not given) 10.8%
CC(C)n1cnc2cc(NCc3nc4ccccc4n3C)ccc21 20.2%
O=C(CSc1nc2ccccc2o1)N/N=C/c1ccc(C(=O)O)cc1 16.5%
O=C(Cc1nnc(NC(=O)c2ccccc2)s1)N/N=C/c1ccc(O)cc1 17.1%
O=C(CSc1nc2ccccc2o1)N/N=C/c1ccccc1 12.4%
Cc1ccc(C(=O)Nc2nnc(CC(=O)N/N=C/c3ccc(O)c(O)c3)s2)cc1 19.4%
CCN(CC(=O)Nc1c(F)cccc1F)C(=O)/C=C/c1ccc(Br)s1 18.8%
Cc1ccc(-c2cn3c(n2)SCC3)cc1 23.1%
Oc1ccc(-c2cn3c(n2)SCC3)cc1 28.9%
Cc1ccc(C)c(S(=O)(=O)N2CCCCC2CCNC(=O)C(=O)NCc2cccnc2)c1 (stereo not given) 11.7%
CN(C)CCn1c(COc2ccccc2)nc2ccccc21 27.6%
COc1ccc(N2CCN(C(=S)NCc3ccc(C)cc3)CC2)cc1 5.85%
CCCCCC(=O)NC(NC(=S)Nc1ccc(S(N)(=O)=O)cc1)C(Cl)(Cl)Cl (stereo not given) 7.24%
O=C(Nc1cccc(N2CCCC2)c1)c1cccs1 7.12%
O=C(Nc1cccc(-n2cnnn2)c1)c1cccs1 6.94%
CN1CCCN(C(=O)CSc2ccccc2)CC1 27.3%
Cc1ccc(/C=C/C(=O)NCc2ccco2)o1 16.3%
O=C1C(=Cc2cccn2-c2ccc(O)cc2)C(=O)c2ccccc21 3.5%
O=C1NC(=S)N/C1=C/c1cccn1-c1ccc([N+](=O)[O-])cc1 5.15%
COc1ccc(N(CC(=O)Nc2ccc(C)cc2C)S(=O)(=O)c2c(C)n[nH]c2C)cc1 17.7%
O=C(COC(=O)c1n[nH]c2ccccc12)Nc1cccc(S(=O)(=O)N2CCOCC2)c1 7.02%
CCOc1ccc(NS(=O)(=O)c2ccc3[nH]c(=O)oc3c2)cc1 1.63%
CCOc1ccc(S(=O)(=O)Nc2ccc(O)c(Sc3ncn[nH]3)c2)cc1 6.38%
O=C(c1ccc(S(=O)(=O)Nc2ccc(F)cc2)cc1)N1CCN(c2ccccn2)CC1 10.4%
COc1cc(/C=C2\C(=O)NN(c3ccc(C)cc3)C2=O)cc([N+](=O)[O-])c1O 36.6%
COc1cc(/C=C2/C(=O)NN(c3cccc(C)c3)C2=O)cc([N+](=O)[O-])c1O 12.9%
COC(=O)c1ccc(N2NC(=O)/C(=C/c3ccc(OC)c(OC)c3)C2=O)cc1 23.8%
COc1cc(/C=C2/C(=O)NN(c3ccc(Cl)cc3)C2=O)cc(Br)c1O 32.1%
COc1cc(/C=C2\C(=O)N(c3ccc(S(N)(=O)=O)cc3)N=C2C)ccc1OC(=O)c1ccco1 32.1%
COc1cc(/C=C2/SC(=O)NC2=O)ccc1OC(=O)c1ccco1 15.8%
O=C(c1cccc2nc3ccccc3nc12)N1CCOCC1 13.7%
Cc1ccccc1N1C(=O)c2cccc([N+](=O)[O-])c2C1=O 18.8%
Cc1cccn2c(CNCCSc3nccn3C)c(C(=O)N3CCCCC3)nc12 14.5%
O=C(Nc1nncs1)Oc1ccccc1 14.9%
CCCCc1nc(SCC(=O)N2CCCC2)c2c(=O)n(C)c(=O)n(C)c2n1 8.36%
O=C(Nc1nccs1)C1CC=CCC1 (stereo not given) 2.9%
O=C(Nc1ccc(F)cc1)C1CCCO1 (stereo not given) 22.1%
O=C(Nc1ccc(F)cc1)c1ccc(NC(=O)C2CCCO2)cc1 (stereo not given) 1.01%
O=C(Nc1ccc(Oc2ccc(NC(=O)C3CCCO3)cc2)cc1)C1CCCO1 (stereo not given) 5.21%
O=C(Nc1cccc(O)c1)c1ccc(NC(=O)C2CCCO2)cc1 (stereo not given) 12.5%
O=C(NNC(=O)C1CC=CCC1)c1ccccc1O (stereo not given) -2.59%
COc1ccc(OC)c(CC(=O)NC(c2ccccc2)c2ccccc2)c1 5.47%
O=C(N=Nc1c(O)[nH]c2ccccc12)c1cc(-c2ccc(F)cc2)n[nH]1 7.92%
O=C(c1ccncc1)N1CCN(C(=O)c2ccco2)CC1 6.56%
O=S(Cc1cc(Oc2ccccc2)nc(-c2ccccc2)n1)c1ccccc1 (stereo not given) 16.4%
CN1CCN(c2ccc(CNC(=O)c3ccco3)cc2)CC1 9.25%
O=C(CCCN1C(=O)CSc2ncccc21)N1CCN(Cc2ccccc2)CC1 -0.33%
COc1cccc(N/C(SCc2ccccc2F)=C(/C#N)C(=O)NCc2cccs2)c1 2.65%
Cc1ccc2[nH]c(=O)c(CN(Cc3ccccc3)C(=S)NCCCN(C)C)cc2c1 2.51%
NC(=O)c1cc(N)ccc1N1CCCCC1 36%
NC(=O)c1cc(N)ccc1N1CCCC1 18.4%
COc1ccc(N(CC(=O)N2CCCC2)S(=O)(=O)c2ccc(NC(C)=O)cc2)cc1 -2.23%
O=C(CCc1ccccc1)Nc1nc2nc(-c3ccccc3)cc(=O)n2[nH]1 -26.7%
C/C(O)=C(/C#N)c1nc2ccccc2[nH]1 7.8%
C/C(O)=C(\C#N)c1nc2ccccc2[nH]1 1.46%
O=S(=O)(c1cc(-c2nnc(-c3ccc(Br)cc3)o2)ccc1Br)N1CCCCCC1 4.66%
O=C(Nc1ccc(Cl)cc1Cl)c1ccc(-c2ccccc2)cc1 3.2%
CN(C)c1nn(C(=O)Nc2cccc(C(F)(F)F)c2)cc1-c1ccccc1 23.9%
CN1CCN(S(=O)(=O)c2cnccc2N2CCN(c3cccc(Cl)c3)CC2)CC1 25%
